The values below come from PubChem BioAssay AID1038 (National Center for Advancing Translational Sciences (NCATS), 2008).

A short description of the assay: Normal 1 Cell Viability Secondary Assay for qHTS Assay for Epigenetic Modulators. Conditions: Normal 1 bronchial epithelial viability, MTS, 4 d. An excerpt:
NIH Molecular Libraries Screening Centers Network [MLSCN] NIH Chemical Genomics Center [NCGC] MLSCN Grant: 1 X01 MH079860-01 Assay Provider: Elisabeth D. Martinez, University of Texas SW Medical Center NCGC Assay Overview: This secondary assay characterizes selected actives identified in the qHTS of the Locus Derepression (LDR) assay (PubChem AID 597). The LDR assay detects the derepression of a GFP reporter that is stably integrated in a region of the genome of murine c127i mammary cells that is presumably silenced. Compounds that cause derepression of the locus to express GFP are identified by enumerating GFP positive cells using a laser-scanning microplate cytometer. […] Normal 1 cell viability was measured using Cell Titer 96 AQueous One (Promega), an assay which detects the ability of metabolically active cells to reduce a tetrazolium salt substrate (MTS), into a soluble formazan product that can be measured by colorimetry.
NCGC Assay Protocol Summary Normal 1 cells were plated in 96-well flat bottom tissue culture dishes (Corning) and grown overnight at 37 C and 5% CO2, then treated with compounds, incubated 4 days, and assayed for viability using the Cell Titer 96 AQueous One kit (Promega) according to the manufacturer's protocol. Absorbance at 490 nm and 650 nm (reference) was measured by a Spectra Max (Molecular Devices). […]

Records with an inconclusive call do not appear. Active and inactive are the calls of the source. Calls follow the shape of the full dose curve.

In the case of `CN1CSC(=S)N(C)C1`, the outcome was inactive.
